Data reported in PubChem BioAssay AID602139 (NMMLSC, 2011).
This is one part of the list. Calls of active or inactive are those of the source. Cut-off read from the data, not from the text of the source: active = inhibition above about 32%; inactive = the rest.

Tested on: Botulinum neurotoxin type A light chain protease (Clostridium botulinum A str. ATCC 3502)
Test: BoNT/A light chain protease inhibitors, confirmation, biochemical, flow cytometry, cherry pick 1 (AID 602139)
Conditions: multiplex microsphere protease assay, at 10 µM, hits give high values

| SMILES | inhibition |
| --- | --- |
| Cc1cccc2cc3c(N)c(C(=O)N4CCCc5ccccc54)sc3nc12 | 16.3% (inactive) |
| Cc1c(NC(=O)c2cccnc2)c(=O)n(-c2ccccc2)n1C | 0.8% (inactive) |
| CCCN1C2CCCC1CC(NC(=O)c1cccc(OC)c1)C2 (configuration not stated) | 0.4% (inactive) |
| Nc1ccccc1Sc1cc(Cl)nnc1Cl | -0.2% (inactive) |
| CCOCC(=O)NCc1ccc2c(c1)cc(C)n2C | 1.8% (inactive) |
| Cc1ccc2[nH]cc(CCNC(=O)C3CCCCC3)c2c1 | -0.1% (inactive) |
| O=C(O)c1cc(S(=O)(=O)NC2CCCc3ccccc32)ccc1O (configuration not stated) | 0.7% (inactive) |
| COc1cc(C(=O)NCc2ccc3c(c2)cc(C)n3C)cc(OC)c1OC | -0.1% (inactive) |
| Cc1ccccc1NC(=O)c1cc(S(=O)(=O)Nc2cccc(C(=O)O)c2)ccc1Cl | -1.4% (inactive) |
| Cc1cc(S(=O)(=O)NC2CCCC2)ccc1-n1cnnn1 | 0.3% (inactive) |
| Brc1ccc2ncnc(NCc3cccnc3)c2c1 | -2.2% (inactive) |
| COc1ccc(N(CC(=O)NCCSCc2cccc(Cl)c2)S(C)(=O)=O)cc1 | 1% (inactive) |
| COc1ccc(Br)cc1CNCCc1cccc(Cl)c1 | 1.5% (inactive) |
| CN(C(=O)c1ccccn1)c1nnc(-c2ccccn2)s1 | -1.1% (inactive) |
| Clc1ccc(-c2ncc3ccccn23)c(Cl)c1 | 2.4% (inactive) |
| COc1cc2cc(CN(CCN3CCCC3)C(=O)Nc3ccccc3Cl)c(=O)[nH]c2cc1OC | -2.7% (inactive) |
| COc1ccc(C(=O)Nc2nc(-c3ccc(OC)cc3)c(-c3ccc([N+](=O)[O-])cc3)s2)cc1 | 15.9% (inactive) |
| Cc1ccc(-c2nc(-c3cccnc3)sc2CC(=O)Nc2ccc(C)c(Cl)c2)cc1 | 7.8% (inactive) |
| COc1ccc(NS(=O)(=O)c2cc(C(=O)Nc3ccccc3C(=O)O)ccc2C)cc1 | 0.6% (inactive) |
| OC(c1ccc(Cl)cc1)C(CN1CCOCC1)c1ccccc1 (configuration not stated) | 2.5% (inactive) |
| CN1CCN(c2ccc(NC(=O)c3ccccc3)cc2)CC1 | 1.8% (inactive) |
| COc1ccccc1C1CCN(C(=S)Nc2ccc(Br)cc2)CC1 | 0.8% (inactive) |
